# ± gives the standard deviation of the averaged measurements.
# How the values were obtained:
# Settings in all cases: concentration: 10 µM; 24 h
# [1] = tested on: HCC1569; assay: cell number relative to DMSO (% of DMSO); higher = more cells (less growth inhibition / toxicity)
# In short: (§1)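 H1.0 nuclear intensity or cell number is expressed as percent of the plate control, with the median of replicates taken. HCC1569 and TDF cells were treated with compounds at 10 µM for 24 h at 37 °C, in triplicate, then fixed and immunostained for H1.0 with DAPI as a nuclear stain. HCC1569 values were smoothed to correct for positional effects.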
# [2] = tested on: TDF; assay: as above
# In short: as §1
# [3] = tested on: TDF; assay: H1.0 immunofluorescence intensity relative to DMSO (% of DMSO); higher = stronger H1.0 induction, active = 120 or more
# In short: as §1
# [4] = tested on: HCC1569; assay: H1.0 immunofluorescence intensity relative to DMSO (% of DMSO); higher = stronger H1.0 induction, active = 140 or more
# In short: as §1
# 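Throughout, for H1.0 immunofluorescence intensity relative to DMSO: TDF is a line of transformed human dermal fibroblasts of mesenchymal origin.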
# 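Throughout, for cell number relative to DMSO: TDF denotes transformed human dermal fibroblasts of mesenchymal origin.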
Compound,cell number [1],cell number [2],H1.0 immunofluorescence intensity [3],H1.0 immunofluorescence intensity [4]
Nc1ccc(S(=O)(=O)Nc2ccnn2-c2ccccc2)cc1 [Sulfaphenazole],107,113,89.8 (inactive),106 (inactive)
CCC(C)n1ncn(-c2ccc(N3CCN(c4ccc(OCC5COC(Cn6cncn6)(c6ccc(Cl)cc6Cl)O5)cc4)CC3)cc2)c1=O (configuration not stated) [Itraconazole],79.5,93,108 (inactive),149 (active)
COc1ccc(CC2c3cc(OC)c(OC)cc3CC[N+]2(C)C)cc1OC.[I-] (configuration not stated) [Laudanosine methiodide],101,112,91.3 (inactive),93.6 (inactive)
CC(C)CCN1c2nc(Nc3cc(F)c(O)c(F)c3)ncc2N(C)C(=O)C1C (configuration not stated),65,29.6,131 (active),148 (active)
Nc1ncnc2c1ncn2C1CCCO1 (configuration not stated),76.9,96.4,99 (inactive),183 (active)
O=C(Nc1nc2ccccc2n1CCN1CCOCC1)c1cccc([N+](=O)[O-])c1 [IRAK-1/4 Inhibitor],98.2,104,91.2 (inactive),117 (inactive)
O=C1NC(=O)C(c2c[nH]c3ccccc23)=C1c1c[nH]c2ccccc12 [Bisindolylmaleimide IV],91.2,119,94.7 (inactive),136 (inactive)
CC(C)(C=O)Cc1cc(C(C)(C)C)c(O)c(C(C)(C)C)c1,109,106,92 (inactive),97.1 (inactive)
N=S(=O)([O-])Cc1noc2ccccc12.[Na+] [Zonisamide sodium],104,117,92.2 (inactive),98.6 (inactive)
COc1cc(C(=O)OCCC[NH+]2CCC[NH+](CCCOC(=O)c3cc(OC)c(OC)c(OC)c3)CC2)cc(OC)c1OC.[Cl-].[Cl-] [Dilazep hydrochloride],94.8,90.1,108 (inactive),107 (inactive)
"CCN1C(=CC(C)=O)Sc2ccc(OC)cc21 [Cdc2-Like Kinase Inhibitor, TG003]",97.3,112,89.5 (inactive),119 (inactive)
O=c1cc(N2CCOCC2)nc2c3ccccc3ccn12,95.2,91.4,94.7 (inactive),111 (inactive)
OC1c2ccccc2N=C2CCCN21 (configuration not stated) [Peganole],95,93.7,95.3 (inactive),91.1 (inactive)
CC(C)CC(NC(=O)C(O)C(N)Cc1ccccc1)C(=O)O.Cl (configuration not stated) [Bestatin hydrochloride],101,104,96.3 (inactive),99.6 (inactive)
C[C@H](c1ccc(F)cc1CCCC(=O)O)N(c1cc(F)ccc1F)S(=O)(=O)c1ccc(Cl)cc1,99.7,90.2,94.6 (inactive),111 (inactive)
COc1cc(O)c(C(=O)C=Cc2ccccc2)c(OC)c1 [Flavokawain B],75.4,81.6,93.6 (inactive),124 (inactive)
COc1ccc(C2CC(c3ccccc3)=NN2c2ccc(S(N)(=O)=O)cc2)cc1 (configuration not stated),95.8,97.9,91.3 (inactive),114 (inactive)
"CCN(CC)CCOC(=O)c1cc(Cl)c(N)cc1OC.Cl [SDZ-205,557 hydrochloride]",105,98.8,85.4 (inactive),86.8 (inactive)
O=C1C(=O)c2ccccc2C(O)=C1C1CCC(c2ccc(Cl)cc2)CC1 (configuration not stated) [Atovaquone],100,99,95 (inactive),108 (inactive)
O=C(O)CC/C=C\C[C@H]1CO[C@@H](c2ccccc2Cl)O[C@H]1c1ccccc1O,100,96.5,95.5 (inactive),108 (inactive)
Br.COc1ccccc1N1CCN(CCCCN2C(=O)c3ccccc3C2=O)CC1 [NAN-190 hydrobromide],104,102,90.9 (inactive),100 (inactive)
Cl.Clc1ccc(Cn2c(CN3CCCC3)nc3ccccc32)cc1 [Clemizole hydrochloride],99,112,93.5 (inactive),90.7 (inactive)
CC(C)NNC(=O)c1ccncc1.O=P(O)(O)O [Iproniazid phosphate],116,119,93.8 (inactive),85 (inactive)
"Nc1cc(=O)nc(N)[nH]1 [2,6-Diamino-4-pyrimidinone]",99.3,104,93.6 (inactive),97.1 (inactive)
CC(C)c1cccc(C(C)C)c1N1C(=O)c2ccc(O)cc2C1=O,60.4,59.5,119 (inactive),162 (active)
CCCSc1ccc2nc(NC(=O)OC)[nH]c2c1 [Albendazole],61.4,9.62,149 (active),176 (active)
OCC1OC(n2cnc3c(NC4CCCCC4)ncnc32)C(O)C1O (configuration not stated) [N6-Cyclohexyladenosine],100,105,97.9 (inactive),92.8 (inactive)

Compound,cell number [1],cell number [2],H1.0 immunofluorescence intensity [3],H1.0 immunofluorescence intensity [4]
O=c1[nH]c(=O)n(C2CC(O)C(CO)O2)cc1I (configuration not stated) [Idoxuridine],103,100,92.2 (inactive),121 (inactive)
"COc1ccc2cc(C(C)C(=O)[O-])ccc2c1.[Na+] (single isomer, unassigned; (-)) [(-)-Naproxen sodium]",105,93.1,96.1 (inactive),102 (inactive)
CCNC(=O)C1OC(n2cnc3c(N)nc(NCCc4ccc(CCC(=O)O)cc4)nc32)C(O)C1O.Cl (configuration not stated),118,96,103 (inactive),102 (inactive)
Cc1ccccc1/N=N/c1ccc(NC(=O)c2ccnn2C)c(C)c1,94.6,98.7,98.5 (inactive),110 (inactive)
CCC1C(=O)OCC1Cc1cncn1C.Cl (configuration not stated) [Pilocarpine.HCl],102 ± 2.4,94.48 ± 0.24,97.6 (inactive),102 (inactive)
Clc1ccc(Nc2nnc(Cc3ccncc3)c3ccccc23)cc1 [Vatalanib],103,103,97.2 (inactive),105 (inactive)
CN1CCC(c2c(O)cc(O)c3c(=O)cc(-c4ccccc4Cl)oc23)C(O)C1 (configuration not stated) [Alvocidib],59.4,19.9,132 (active),111 (inactive)
NCC1CCC(C(=O)O)CC1 (configuration not stated) [Tranexamic acid],99.5,104,87.9 (inactive),111 (inactive)
Cl.Cl.NCCCCN [Putrescine dihydrochloride],102,118,94.1 (inactive),98.2 (inactive)
CC(C)OC(=O)C(C)(C)Oc1ccc(C(=O)c2ccc(Cl)cc2)cc1 [Fenofibrate],99.6 ± 2.2,106.6 ± 0.69,95 (inactive),109 (inactive)
CC(C)=CCCC(C)=CCCC(C)=CCSc1ccccc1C(=O)O [Farnesylthiosalicylic acid],93.9,99.9,90.7 (inactive),94.5 (inactive)
O=C(C=Cc1ccc(O)cc1)CC(=O)C=Cc1ccc(O)cc1 [bis-demethoxycurcumin],82.7,98.6,92.7 (inactive),104 (inactive)
CCCCCC=CCC(O)C=CC=CCCC(=O)O [Tetranor-12(R)-HETE],104,93.9,100 (inactive),102 (inactive)
O=C(O)CCCC=CCC1C2CCC(O2)C1CNNC(=O)Nc1ccccc1 (configuration not stated),102,103,92.8 (inactive),99.7 (inactive)
"C#CCn1c(=O)c2c(ncn2C)n(C)c1=O [3,7-Dimethyl-I-propargylxanthine]",99.5,97.1,91.6 (inactive),93.4 (inactive)
N#CC(=Cc1ccc(O)c(O)c1)C(=O)OCC=Cc1ccccc1,91.9,105,90.5 (inactive),115 (inactive)
COc1ccc(C2CNC(=O)C2)cc1OC1CCCC1 (configuration not stated) [Rolipram],101 ± 1.8,108 ± 4.6,91.5 (inactive),110 (inactive)
CCOc1ccc2c(c1)C(C)=CC(C)(C)N2 [Ethoxyquin],100,104,96.1 (inactive),98.9 (inactive)
"CCCCC(C)(O)CC=CC1C(O)CC(=O)C1CCCCCCC(=O)O (configuration not stated) [Misoprostol, free acid]",100,85.8,95.6 (inactive),98.8 (inactive)
C[Se]CCC(N)C(=O)O (configuration not stated) [Selenomethionine],100,94,104 (inactive),105 (inactive)
O=C1CN(N=Cc2ccc(-c3ccc([N+](=O)[O-])cc3)o2)C(=O)[N-]1.[Na+] [Dantrolene sodium],100,97,100 (inactive),102 (inactive)
CN(C)CCC=C1c2ccccc2CCc2ccccc21.Cl [Amitriptyline hydrochloride],100,100,104 (inactive),94.1 (inactive)
O=c1cc(N2CCOCC2)oc2c1ccc1ccccc12 [DNA-PK Inhibitor II],98.1,97.4,92.5 (inactive),112 (inactive)
N#CC(=Cc1ccc(O)c(O)c1)C(=O)NCCc1ccccc1 [Tyrphostin AG 698],84.3,91,87.8 (inactive),119 (inactive)
CCCCCC=CCC=CCC=CCC=CCCCCCC(=O)O [Adrenic acid (22:4 n-6)],99,107,108 (inactive),99.9 (inactive)
O=c1oc2ccccc2c(O)c1Cc1c(O)c2ccccc2oc1=O [Dicoumarol],99.6,94.5,99 (inactive),98.4 (inactive)
